Compounds with a hit are over-represented: about 2.1% of the library has one in this group of screens.
FUS yeast rescue – suppressors of FUS proteinopathy in yeast; S. cerevisiae FUS-expressing, growth rescue, OD600, 24 h; Potency, µM (highest dose often 76.6 µM), usual class: activators; 0.24% of 390,000 active; AID 1347120;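 note: plate controls were DMSO vehicle for no effect and reference control for full effect; nearly all actives have a fitted effect of over 55% in size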
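FUS-expressing yeast, raffinose-pregrown, induced in 2% galactose minimal medium at OD 0.005; compounds in a dilution series, 24hr at 30C. Growth restoration read as absorbance at 600 nm. CP55940 positive control, DMSO negative.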
TDP-43 yeast inh – rescues yeast growth from TDP-43 toxicity | TDP-43 expressing yeast growth rescue, BacTiter-Glo, 24 h | Potency, µM (series often up to 46.1 µM), inactives show top-dose growth rescue (activation), actives largely listed as activators | 1.8% of 410,000 active; note: % of control where 0% means no effect; nearly all actives have a fitted effect of over 50% in size
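In this qHTS, compounds that restore growth of yeast expressing TDP-43 appear as activators. Cells (OD600=0.02, galactose medium, raffinose-pregrown) are incubated with compound 24 hr at 30 deg C and growth is quantified by BacTiter-Glo.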
Abeta rescue – compounds reversing amyloid beta toxicity in yeast | yeast expressing A-beta42, growth rescue, OD600, 48 h; response scale: 0% DMSO, 100% iron-clioquinol control | Potency, µM (doses to about 46.1 µM), actives largely listed as activators | 0.063% of 410,000 active | AID 1347071; note: nearly all actives have a fitted effect of over 55% in size
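Growth rescue measured by 600 nm absorbance after 48 h yeast culture at 30 C with compound. Values normalized between DMSO and an equimolar ferric chloride plus clioquinol control.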
aSyn yeast inh – inhibitors of alpha-synuclein toxicity in yeast | Yeast expressing alpha-synuclein, growth rescue, BacTiter-Glo, 24 h | Potency, µM (top dose mostly 46.1 µM), for inactives: at the top dose growth rescue (activation), actives largely listed as activators | 0.14% of 370,000 active | AID 652106; note: % of control where 0% means no effect; nearly all actives have a fitted effect of over 65% in size
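Rescue of yeast growth: cells expressing toxic alpha-synuclein, induced in galactose at OD600 0.02, incubated with compound 24 h at 30 C. ATP luminescence quantified growth; inhibitors of toxicity appear as activators.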
Numbers without * were called inactive; i = inactive; ? = inconclusive; / = no result given; ! = not confirmed by another sample; [ ] = remark or other dose. Calls come from the whole dose curve; as a rule, active = well fitted curve in the direction sought with a large enough effect; inconclusive = small, poorly fitted or top-dose-only effect, or another doubt; inactive = no such curve, though single readings can be large; an effect the other way counts as inactive or inconclusive. Potency is the fitted concentration of half-maximal effect.

SMILES	FUS yeast rescue	TDP-43 yeast inh	Abeta rescue	aSyn yeast inh
Cc1ccc2onc(CNC(=O)N3CCN(c4cccc(C)c4C)CC3)c2c1	?	20µM*	i	/
C(=N\Nc1nc(-c2ccccn2)nc2ccccc12)/c1ccccc1	/	/	/	12.6µM*
Cc1oc(-c2ccccc2F)nc1CSCC(=O)N1CCN(c2ccccc2)CC1	i	31.6µM*	i	/
O=C(NCC(c1ccco1)N1CCN(c2ccccc2F)CC1)c1cccs1 (stereo unspecified)	i	5.2%	i	-1.2%
CNC(=O)CSc1nnc(-c2cc(C)cc(C)c2)o1	i	-9.1%	i	-0.2%
C=CCc1cc(OC)ccc1OCCOCCC(C(=O)OCC)C(=O)OCC	/	-18.7%	i	10.1%
CCOC(=O)C1=C(Cc2ccc(OC)cc2)C(=O)c2ccccc2C1=O	i	12.6µM*	i	20.1%
CC(C)(Oc1ccc(Cl)cc1)C(=O)NNC(=O)c1ccc(Br)o1	i	14.1µM*	i	1.8%
COc1ccc(-c2nnc(-c3ccc(N)cc3)o2)cc1	i	10µM*	i	5.0%
Cc1nc(C(=O)NC2CCOCC2)sc1C1(C)CC(c2cccc([N+](=O)[O-])c2)=NO1 (stereo unspecified)	i	0.0%	i	-0.9%
CCCCOc1ccc(C(=O)O)cc1	i	?	i	-11.8%
CCCCOC(=O)c1ccc(Nc2ncnc3nc[nH]c23)cc1	i	2.0%	i	-4.2%
COC(=O)c1ccccc1NC(=O)CSc1nnc(-c2ccoc2C)n1C	i	-2.5%	i	0.5%
O=C(c1ccco1)N1N=C(c2ccccc2O)CC1c1cccs1 (stereo unspecified)	i	35.5µM*	i	15.4%
COCc1c(C(=O)N2CCN(Cc3nc4ccccc4s3)CC2)oc2ccccc12	/	20.5%	i	1.8%
CCCCOc1ccc(CNC(=O)CN2CCSc3ccccc32)cc1	?	35.5µM*	?	?
Cc1noc(C)c1COc1ccc(C(=O)N2CCN(c3cccc(Cl)c3)CC2)cc1	i	22.4µM*	i	10.3%
CCCC(=O)N1CCN(c2nc(CC(C)C)c3c(c2C#N)CCC3)CC1	?	11.2µM*	i	0.7%
CCCCC(=O)NC(c1cccs1)c1cc(Cl)c2cccnc2c1O (stereo unspecified)	i	0.0%	?	22.4µM*
CCOC(=O)c1ccc(-c2ccc(C=O)o2)cc1	i	11.2µM*	i	-35.6%
O=C(Nc1cccc(NC(=O)c2cccc(F)c2)n1)c1cccc(F)c1	i	10µM*	i	-2.5%
COc1cccc(NC(=O)CN(c2cccc(C(F)(F)F)c2)S(C)(=O)=O)c1	i	2.3%	i	0.1%
COc1ccc(N/N=C(/Oc2ccc([N+](=O)[O-])cc2)C(C)=O)cc1	i	?	i	6.5%
Cc1ccc(C)c(-c2ccc(=O)n(Cc3cccc(Br)c3)n2)c1	i	24.1%	i	13.6%
Clc1cccc(Cc2c(-c3ccccc3)nc3ccc(Cl)cn23)c1	i	31.6µM*	i	2.0%
SMILES	FUS yeast rescue	TDP-43 yeast inh	Abeta rescue	aSyn yeast inh
Cc1[nH]c2ccccc2c1C(=O)CN1CCC2(CC1)OCCO2	i	-0.6%	i	3.1%
N#CC(C#N)=C1C(=O)N(CCN2CCOCC2)c2ccccc21	i	-9.7%	i	4.4%
COC(=O)c1ccc2nc(-c3ccc(OC)c(OC)c3)c(Cc3cccc(F)c3)n2c1	i	35.5µM*	i	23.9%
CC(=Nc1ccccc1)C1=C(O)CSC1=O	i	-10.4%	i	-34.9%
COC(=O)c1ccsc1NC(=O)CCc1ccccc1	i	?	i	0.0%
CC1(C(=O)Nc2ccc(Cl)c(C(F)(F)F)c2)Cc2c(-c3ccccc3)ccnc2O1 (stereo unspecified)	i	4.8%	i	-6.3%
CCN1CCN(C(=S)NCC2CCCO2)CC1 (stereo unspecified)	i	-15.1%	i	-12.8%
COc1cc(/C=C/C(=O)OCC(=O)NCCC2=CCCCC2)cc(OC)c1OC	i	35.5µM*	i	14.4%
Cc1cc(-n2c(C)cc(C(=S)N3CCOCC3)c2C)ccc1Br	/	20µM*	i	-1.6%
O=C(Cc1ccccc1)Nc1cccc(N2C(=O)C=CC2=O)c1	/	6.31µM*	i	2.2%
COc1ccc(-c2nc(C)c(CCNC(=O)C(=O)Nc3cc(C)cc(C)c3)s2)cc1OC	i	23.1%	i	9.6%
CC(C)NC(=O)NC(=O)CSc1nnc(C(F)(F)F)n1C	i	7.7%[9.22 µM]	i	-3.5%
COCCCn1c(SCC(N)=O)nnc1-c1ccccc1	i	-20.3%	i	-4.6%
C=C1C(=O)[C@]23C[C@H]1CCC2[C@@]1(C)C(C[C@@H]3O)[C@](C)(C(=O)OC)CC[C@@H]1OC(C)=O (stereo partly specified)	i	?	i	-81.1%
CC(C)N(Cc1nc(-c2ccc(Cl)cc2)no1)C(=O)/C=C/c1ccccc1	/	2.0%	i	0.2%
Cc1nc2ccc(NC(=O)COc3ccccc3)cc2s1	i	?	i	-68.2%
S=C(N/N=C/c1ccc2ncccc2c1)Nc1ccccc1	i	12.6µM*	?	5.0%
Clc1ccc(-c2nnc(-c3cccnc3)o2)cc1	i	12.6µM*	i	-3.6%
CCOC(=O)c1cnc2ccc(OC)cc2c1Nc1ccc(OCc2ccccc2Cl)cc1	i	20µM*	i	/
CC(C)(C)c1ccc(C(=O)NCC(c2cccs2)S(=O)(=O)c2ccc(F)cc2)cc1 (stereo unspecified)	35.5µM*	?	i	/
CC(C)(C)c1ccc(OCC(=O)NNC(=S)NC(=O)c2ccccc2[N+](=O)[O-])c(Br)c1	i	17.8µM*	i	?
CC(C)(C)C(=O)O/N=C1/C(=O)N(c2ccccc2)c2ccccc21	i	?	i	7.08µM*
CN(C)CCN1CC(C(=O)O)CC1=O (stereo unspecified)	i	3.7%	i	28.9%
S=C(NC1CCCCC1)NC1CC2C=CC1C2 (stereo unspecified)	i	-18.8%[1.82 µM]	11.2µM*	-7.3%
CC(Oc1cccc(Cl)c1)C(=O)Nc1nc(-c2ccccn2)cs1 (stereo unspecified)	i	-38.7%	?	4.47µM*
SMILES	FUS yeast rescue	TDP-43 yeast inh	Abeta rescue	aSyn yeast inh
CCCCn1c(SCC(=O)c2ccc(O)c(O)c2)nc2ccsc2c1=O	/	20µM*	i	5.6%
CC(C)N(Cc1nc(-c2ccccc2)no1)C(=O)CN(C)S(=O)(=O)c1ccccc1	i	12.6µM*	i	13.3%
CC1(C)Cc2c(C#N)c(N3CCN(C(=O)c4ccccc4)CC3)nc(Cc3ccccc3)c2CO1	i	8.1%	i	-0.9%
CC(C)c1ccc(NC(=O)c2cc([N+](=O)[O-])ccc2N2CCOCC2)cc1	?	29.6%	?	-6.1%
O=C(NCCc1csc(-c2cccnc2)n1)c1ccc(Br)o1	i	-1.5%	i	-29.8%
COc1ccc(C(=O)Nc2nnc(S(=O)(=O)Cc3ccc(F)cc3)s2)cc1	i	-4.2%	i	0.0%
Cc1ccc(NC(=O)c2nnn(CC(=O)Nc3ccc4c(c3)OCO4)c2N)cc1C	i	1.4%	i	13.3%
Oc1ccc(-c2c(C3=CCCCC3)sc3ccccc23)cc1	i	20µM*	i	-46.2%
